# Results published in PubChem BioAssay (NCI).
# The panel holds about 79,000 compounds, 15% with a hit somewhere; the sample as a whole holds those more often. Unmarked numbers belong to inactive results. Activity calls are given as the source filed them. No stated cut-off is given here; in the data, active means growth inhibition above about 70%; inactive means the rest.
# How the values were obtained:
# [1] = NCI Yeast Anticancer Drug Screen. Data for the rad50 strain (AID 155);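 further: 0% = growth of vehicle-only cultures of the same strain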; conditions: S. cerevisiae rad50 strain growth inhibition; at 50.0 µM; hits give high values
# Summary of the method: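 Growth of the mutant yeast was measured after compound exposure and referenced to vehicle-treated cultures.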
# [2] = NCI Yeast Anticancer Drug Screen. Data for the mec2-1 strain (AID 157); conditions: S. cerevisiae mec2-1 strain, at 50.0 µM, hits give high values
# Summary of the method: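 Strain: mec2-1 (DNA repair/cell cycle alteration). Compound exposure, then growth measured; inhibition expressed relative to vehicle.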
# [3] = NCI Yeast Anticancer Drug Screen. Data for the sgs1 mgt1 strain (AID 161);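 further: 0% = growth of cultures given vehicle only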; conditions: S. cerevisiae sgs1 mgt1 strain, at 50.0 µM, hits give high values
# Summary of the method: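 Test agents were incubated with a DNA-repair-mutant yeast strain. Growth was then read and compared against vehicle-treated controls.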
# [4] = NCI Yeast Anticancer Drug Screen. Data for the cln2 rad14 strain (AID 165);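 further: 0% = growth equal to vehicle treated cultures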; conditions: S. cerevisiae cln2 rad14 strain, at 50.0 µM, hits give high values
# Summary of the method: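 Compounds are applied to the cln2 rad14 yeast strain, and growth is then compared with that of vehicle-treated cultures to give inhibition.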
# [5] = NCI Yeast Anticancer Drug Screen. Data for the bub3 strain (AID 167); conditions: S. cerevisiae bub3 mutant strain, at 50.0 µM, hits give high values
# Summary of the method: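 Whole-cell yeast assay. The mutant strain was incubated with compounds, and growth inhibition was determined by comparison with vehicle-treated cells.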
# [6] = NCI Yeast Anticancer Drug Screen. Data for the mlh1 rad18 strain (AID 175); conditions: S. cerevisiae mlh1 rad18 strain growth inhibition; at 50.0 µM; hits give high values
# Summary of the method: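 Read-out is yeast growth inhibition, calculated against vehicle-only controls. The compound was applied to a strain engineered with DNA damage repair alterations.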
SMILES,growth inhibition [1],growth inhibition [2],growth inhibition [3],growth inhibition [4],growth inhibition [5],growth inhibition [6]
CC(C)(C)c1cc(C(=O)Nc2cc(Br)c(Br)cc2S(N)(=O)=O)cc(C(C)(C)C)c1O,37%,7.8%,31.6%,25%,39.8%,37.9%
CCc1cc2c(cc1/C(C)=N/N=C(\C)c1cc3c(cc1CC)C(C)(C)CCC3(C)C)C(C)(C)CCC2(C)C,-27.1%,-1.8%,-9.3%,-30.6%,9.95%,-15.5%
CC1(C)CCCOc2cccc(c2)OCCCC(C)(C)C1=O,14.5%,-1.7%,-9.05%,27.1%,28.8%,25.9%
c1cncc(CNc2ncn[nH]2)c1,-2.5%,8.3%,-24.1%,-50.3%,-24.9%,-29.8%
COC1OC(C(C)O)C(O)C(O)C1O (stereo unspecified),23.6%,19%,10.2%,14.9%,4.65%,1.5%
CC1=CC2OC3C(OC(=O)c4ccccc4)C(OC(=O)c4ccccc4)C(C)(C2(COC(=O)c2ccccc2)CC1)C31CO1 (stereo unspecified),6.3%,-3.1%,1.55%,7.8%,4.85%,17.7%
O=S(=O)(Nc1cccc(Cl)c1)c1ccc(F)cc1,-8.45%,-11.2%,-13.2%,-5.4%,-11.3%,2.5%
COC(=O)C1CCC(/C(C#N)=C2/CCC(C(=O)OC)[N-]2)=N1.COC(=O)C1CCC(/C(C#N)=C2/CCC(C(=O)OC)[N-]2)=N1.[Cu+2] (stereo unspecified),-13.8%,-24.2%,3.5%,-43.3%,-24.5%,11.2%
c1ccc2c(N=C(Nc3cccc4ccccc34)c3cccc4ccccc34)cccc2c1,20.4%,19.6%,35.8%,28.9%,17.3%,13.6%
CCC(O)C(C)(C)N (stereo unspecified),13.4%,-7.8%,2.7%,-6.45%,4.45%,0.4%
O=C(O)C(CCc1cccc(Cl)c1)C(=O)O,8.1%,-13.8%,-0.85%,2.15%,4.35%,-11.6%
Cc1ccc(C(=O)NNC(=O)c2ccc3ccccc3c2)cc1,-15.4%,-19.4%,7%,10.2%,-16.6%,-12.9%
C(=N\N1CCN(/N=C/c2c[nH]c3ccccc23)CC1)/c1c[nH]c2ccccc12,10.3%,-11.5%,-12.8%,-1.05%,0.7%,-3.05%
CC(=O)c1c(C)c(Cl)c(C)c(Cl)c1O,-14.6%,2.75%,17.6%,7.4%,26.4%,7%
CCOC1(c2ccccc2)c2ccccc2Sc2ccccc21,-12.5%,12.7%,5.5%,-6.1%,14.4%,16.3%
CCOC(=S)SC1OC(COC(C)=O)C(OC(C)=O)C(OC(C)=O)C1OC(C)=O (stereo unspecified),57.5%,11.4%,55.2%,45.8%,17.2%,10.7%
C[C@]12CC[C@@H]3c4ccc(O)cc4CC[C@H]3[C@@H]1CC[C@@H]2OC(=O)CCc1ccccc1,35.1%,9.8%,26.3%,28.5%,-2.4%,31.1%
COc1ccc(N(Cc2ccccc2)c2nn[nH]n2)cc1,13.9%,-18.4%,-3.3%,11.6%,-5.6%,-19.8%

SMILES,growth inhibition [1],growth inhibition [2],growth inhibition [3],growth inhibition [4],growth inhibition [5],growth inhibition [6]
CN(C)CC1CCC(CN(C)C)C(=O)C1=O (stereo unspecified),-36%,-39.4%,-64.5%,-14.7%,-31.3%,-31.3%
Cc1ccc(C(C)(C#N)Nc2ccccc2)cc1 (stereo unspecified),-7.05%,-1.8%,-8.2%,-25.2%,-11.2%,-0.45%
c1ccc(N2CCSCC2)cc1,2.95%,-5.45%,-21.9%,-6.25%,0.3%,-7.15%
CCc1cc2c(cc1C(=O)/C=C\c1cccc3ccccc13)C(C)(C)CCC2(C)C,13.1%,-5.35%,8.15%,-20.1%,-3.5%,15%
COC(=O)/C=C1/CC[C@H]2[C@@H]3CCC4=CC(=O)CC[C@]4(C)[C@H]3C(=O)C[C@]12C,42.5%,6.35%,14.3%,-28%,14.2%,33.2%
CC(=O)CC(=O)N1C(C)CCCC1C (stereo unspecified),-12.3%,-36.7%,-7.55%,-0.4%,-18.1%,-18.7%
CSC(=S)n1nc(C)c(N=Nc2ccccc2[N+](=O)[O-])c1C,26.5%,-2.85%,0.15%,5.05%,7.95%,7.75%
CC1C(=O)C(c2ccccc2)(c2ccccc2)CC[N+]1(C)C (stereo unspecified),1.1%,5.4%,2.8%,-13.7%,4.1%,10.4%
CCCN(CCC)CC(O)c1cccc2c1cc(Cl)c1ccccc12 (stereo unspecified),99.6% (active),99.7% (active),99.8% (active),99% (active),91.3% (active),99.7% (active)
CCOC(=O)C(C)(C)Oc1ccc2c(=O)cc(-c3ccc(Cl)cc3)oc2c1,-19.6%,-20.1%,-30.3%,-14.5%,-38.9%,-29.4%
Clc1ccc(CCn2cncn2)cc1,-15.6%,-11.9%,-44.9%,-11.7%,-22.6%,-18.8%
CSCC1CC(c2ccc(Cl)cc2)=NO1 (stereo unspecified),27.8%,6.8%,1.05%,-1.4%,0.45%,32.6%
O=C(NC(=O)C(Cl)Cl)OC1c2cc(Cl)ccc2-c2c(Cl)cc(Cl)cc21 (stereo unspecified),99.1% (active),99.5% (active),99.3% (active),98.8% (active),97.8% (active),99.2% (active)
CCCCCCCC(=O)NCCCC(C)Nc1cc(OC)cc2cccnc12 (stereo unspecified),39.7%,47%,19.4%,14.9%,22%,28.1%
NCCSCCN,-7.65%,-2.45%,-4.65%,-0.3%,13.2%,8.15%
C=C(C)C1CC=C(/C=N/O)CC1 (stereo unspecified),-4.6%,4%,5.65%,-13.7%,8.1%,2.8%
CCCC(N)S(=O)(=O)O (stereo unspecified),-25.6%,-10.6%,-23.9%,-14.1%,6.1%,-11.2%
CN(C)Cc1ccccc1COC(=O)/C=C/c1ccccc1,11.3%,7.5%,8.8%,10.1%,7.4%,8.95%
